Reference: PubChem BioAssay AID504332 (National Center for Advancing Translational Sciences (NCATS), 2011)
“And” between values parts separate entries of the source, which are not always exact repeats. Identical values can stand only once. The campaign covered roughly 350,000 compounds. About 31,000 (8.9%) were called active. Inconclusive results (about 15%) are left out. Calls follow the shape of the dose curve; as a rule, active = well fitted inhibition curve with a large enough effect; inconclusive = small, poorly fitted or top-dose-only effect; inactive = no such curve, though single readings can be large or run the other way. Only a selection was taken, and actives are over-represented in it overall. More than one record can exist for a structure, and the calls need not agree.

biological target: Histone-lysine N-methyltransferase EHMT2 (Homo sapiens) (UniProt Q96KQ7); assay: qHTS Assay for Inhibitors of Histone Lysine Methyltransferase G9a; conditions: G9a H3K9 monomethylation, AlphaScreen, 2 h; series mostly up to 59 µM; also: nearly all actives have a fitted effect of over 75% in size
Outline: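 AlphaScreen detection with an anti-monomethyl H3K9 antibody quantified product after a 2 h room-temperature reaction containing 500 nM biotinylated H3K9 peptide, 20 µM SAM and 20 nM enzyme, which had been preincubated 15 min with compound.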
% is scaled to controls: 0 for no effect and ±100 for the full control effect; potency is read from the fitted curve at half-maximal effect.

Histone-lysine N-methyltransferase EHMT2 (Homo sapiens), sequence (Q96KQ7 913-1193 limits assumed): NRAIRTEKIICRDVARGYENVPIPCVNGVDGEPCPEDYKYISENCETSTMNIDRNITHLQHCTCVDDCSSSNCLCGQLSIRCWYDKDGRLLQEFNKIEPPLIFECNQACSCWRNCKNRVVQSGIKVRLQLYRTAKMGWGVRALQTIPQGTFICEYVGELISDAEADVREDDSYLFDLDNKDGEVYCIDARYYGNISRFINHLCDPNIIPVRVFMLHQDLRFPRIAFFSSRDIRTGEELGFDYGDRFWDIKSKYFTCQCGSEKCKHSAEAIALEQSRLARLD

Potency, inactive:
Cc1cc(OC(C)C(=O)NC2CC(C)(C)NC(C)(C)C2)c2c(C)cc(=O)oc2c1 (stereo unspecified)
C=CCN1C(=O)C(Cc2ccc(OCC)cc2)SC1=Nc1ccc(C(=O)O)cc1 (stereo unspecified)
Cc1ccc(Cl)c(OCC(=O)NN2CCN(C)CC2)c1
O=C(NCc1ccco1)c1ccc([N+](=O)[O-])cc1Cl
CC(C)(C)NC(=O)NCc1ccco1
O=C(c1ccc(F)c(S(=O)(=O)N2CCOCC2)c1)N(CCc1ccccc1)Cc1ccccc1
CC(=O)c1cccc(OCc2cc(C(=O)NC(C)Cc3cccnc3)no2)c1 (stereo unspecified)
CN(C)CCn1c2c(c(SCC(=O)NCc3ccccc3)nc1=O)CCC2
Nc1c(Cl)cc(-c2csc(N3CCCC3c3nc4cc(Cl)c(Cl)cc4n3CCOCCO)n2)cc1Cl (stereo unspecified)
CCC(=O)N1c2ccc(S(=O)(=O)NCc3ccco3)cc2CC1C (stereo unspecified)
COc1ccc(OC)c(-c2nc(C(N)=O)c3c(n2)n(-c2ccc4c(c2)OCO4)c(=O)n3C)c1
O=C(c1ccc2c(c1)N(Cc1ccc(Cl)cc1)C(=O)c1ccccc1S2(=O)=O)N1CCCCC1
CCOC(=O)c1c(NC(=O)C2CC=CCC2C(=O)O)sc(C)c1CC (stereo unspecified)
CCOC(=O)Nc1sc(C(=O)N(C)C)c(C)c1C(=O)OCC
CCC(C(=O)Nc1cccc(Cl)c1C)n1nc(-c2ccc(C)cc2)ccc1=O (stereo unspecified)
COc1ccccc1CNS(=O)(=O)c1cc(C(=O)NCc2ccccn2)c(Cl)cc1Cl
COc1ccccc1CNCc1ccc(C(=O)O)s1
C/C(=N\N)c1c(-c2ccccc2)c2cc(Br)ccc2[nH]c1=O
O=C(Nc1ccccc1)C1CCN(C(=O)c2ccc(Br)cc2)CC1
Cc1ccc(CN2CCN(Cc3cn(C)nc3-c3ccccc3)CC2CCO)o1 (stereo unspecified)
CCN(CC)S(=O)(=O)c1ccc(N2CCOCC2)c(NC(=O)C2CSC3(C)CCC(=O)N23)c1 (stereo unspecified)
Cc1ccc(C(=O)CN2C(=O)NC3(CCc4ccccc43)C2=O)c(C)c1 (stereo unspecified)
COc1ccccc1-n1ccnc1SCC(=O)NC(C)(C)C
COc1ccc(-c2nc3ccccc3o2)cc1NC(=O)c1cc([N+](=O)[O-])ccc1N1CCOCC1
Cc1ccc2nc(SCC(=O)Nc3cccc4ccccc34)nc(=O)n2c1
COc1ccccc1-n1c(CNC(=O)c2ccccc2)nnc1SCC(=O)Nc1nnc(C)s1
Cc1cc(NC(=O)CSc2nccn2-c2ccc([N+](=O)[O-])cc2)no1
Cc1ccnc(NC(=O)CCNS(=O)(=O)c2ccc(C)c(C)c2)c1
O=C(NCCc1c[nH]c2ccccc12)C1CCN(Cc2ccc(Br)cc2)CC1
CS(=O)(=O)Nc1cccc(C2=NN(C(=O)c3cccc(F)c3)C(c3cccs3)C2)c1 (stereo unspecified)
CCOC(=O)C(C)n1cnc2sc(C)c(C)c2c1=O (stereo unspecified)
Cc1ccc(-n2ncc3c(NCCCn4ccnc4)ncnc32)cc1Cl
COCCCn1c(SCC(=O)Nc2ccccc2)nnc1-c1ccncc1
CCC1CCCCN1C(=O)Cn1c(=O)n(CCCCCC(=O)NCc2ccccc2)c(=O)c2sccc21 (stereo unspecified)
Cc1ccc(OCC(O)CN2CCN(CC(O)COc3ccc(C)cc3Cl)CC2)c(Cl)c1 (stereo unspecified)
Cc1cccc(NC(=O)c2nc[nH]c2C(=O)NCC(=O)OCc2ccccc2)c1
CCCCNC(=O)N(O)C1N(/N=C/c2ccccc2O)C(=S)SC1(C)C (stereo unspecified)
Cc1cccc(NC(=O)Cn2cc(S(=O)(=O)Cc3ccccc3Cl)c3ccccc32)c1
CCc1ccc(-c2cc3c(=O)n(CC(=O)NCCCN4CCN(Cc5ccccc5)CC4)nc(C)n3n2)cc1
COc1cccc2cc(C(N)=O)/c(=N\NC(=O)c3ccccc3)oc12
COc1cc(OC)c(C(=O)NCc2ccc3c(c2)OCO3)cc1OC
Cc1ccc(Cn2c(=O)n(CCCC(=O)NCc3ccccc3Cl)c(=O)c3ccccc32)cc1
CCC(=O)N1CCc2cc(CNS(=O)(=O)c3ccc(Br)s3)ccc21
CC(C)(C)SCCSC1=CC(=O)CC(c2ccccc2)C1 (stereo unspecified)
Cc1ccc(CN2C(=O)N/C(=C/c3cc(C)n(-c4ccccn4)c3C)C2=O)cc1
COc1ccc(CCNC(=O)CCC(=O)NC2CCCCC2)cc1OC
CCCc1nc2c([nH]1)C(c1cccnc1)C(C#N)=C(N)O2 (stereo unspecified)
COCCn1c(SCC(=O)c2cc(C)ccc2C)nc2cc(C(=O)NC3CCCC3)ccc2c1=O
CCCn1nnc2sc3c(c2c1=O)CCC(C)C3 (stereo unspecified)
COc1ccc(Cl)cc1S(=O)(=O)N1CCC(O)(c2ccc(Cl)cc2)CC1
Cc1ccc(CN(CC(=O)NCC2CCCO2)S(=O)(=O)c2ccc(C)cc2)cc1 (stereo unspecified)
O=C(NC1CC(=O)N(c2ccc(F)cc2)C1)c1cccs1 (stereo unspecified)
COc1cc(OC)c(C(=O)Nc2ccccc2-c2ccccc2)cc1OC
Cc1ccc(C(=O)N2CC(=O)Nc3ccccc32)o1
COc1ccc(CCNC(=O)c2cc3cccc4c3n2CC(C)S4)c(OC)c1OC (stereo unspecified)
COc1ccc(NC(=O)NCc2ccc3c(c2)OCO3)c(OC)c1
Cc1ccc(N2CC(NC(=O)Cc3cccs3)CC2=O)cc1 (stereo unspecified)
O=C(CSc1nccn1Cc1ccc(Cl)cc1)NCc1ccccc1
CCc1ccc(CN(Cc2ccco2)C(=O)c2ccccc2Cl)cc1
COc1cccc(CC(=O)Nc2ccc(-c3csc(C)n3)cc2)c1
CCCCNC(=O)N1CCCC(N(C)CCc2ccc(OC)c(OC)c2)C1 (stereo unspecified)
O=C(C1CC1)N1CCN=C1SCc1ccc(Cl)cc1
OC(COc1ccc2ccccc2c1)CN1CCOCC1 (stereo unspecified)

Potency, inactive and 22.4 µM (active):
O=C(c1ccc2c(c1)N(Cc1ccc(F)cc1)C(=O)c1ccccc1S2(=O)=O)N1CCN(c2ccccn2)CC1

Potency, active:
CCn1nnnc1SCC(=O)Nc1ccc(N(C)C)cc1 28.2 µM
Cc1nc2cc(NCc3cccs3)ccc2n1C 7.94 µM
C#CCOc1ccc(/C=C2/C(=O)ON=C2C)cc1OCC 39.8 µM
Cc1nnc(NC(=O)CSc2nccn2-c2cccc(C)c2C)s1 50.1 µM
CCN(/N=C/c1ccc(N(C)C)cc1)c1nc2ccccc2[nH]1 2.82 µM
C/C(=C\C(=O)c1ccccc1)Nc1cccc(O)c1 50.1 µM
CCN1CCC2(CC1)N=C(c1ccc(F)cc1)C(=S)N2C(=O)c1ccc(C)cc1 10 µM
O=C(Nc1ccccc1)N1CCN(Cc2ccccc2)CC1 2 µM
CC(NCc1cccs1)C(=O)Nc1cc(Cl)cc(Cl)c1 (stereo unspecified) 5.01 µM
O=C(N/N=C/c1cccc(Br)c1)c1ccc(N2CCCC2=O)cc1 79.4 µM
CCOc1ccc(C(=O)CCN2CCOCC2)cc1 39.8 µM
COc1ccc(/C=N/NC(=O)c2ccncc2)cc1CN1CCCc2ccccc21 35.5 µM
COc1cc(CN2CCC(n3nccc3NC(=O)CCCc3ccccc3)CC2)ccc1O 70.8 µM
Fc1ccc(COc2cccc(-c3n[nH]c(=S)o3)c2)cc1 5.01 µM
COc1ccc(C(CCN(Cc2ccc(OC)c(OC)c2)C(=O)CCl)c2ccccc2)cc1 (stereo unspecified) 50.1 µM
CC(C)c1ccc(C2CC(=O)N3CN(C4CCCCC4)CSC3=C2C#N)cc1 (stereo unspecified) 2.24 µM
COc1cc(Br)c(-c2sc(Nc3ccccc3)n[n+]2-c2ccccc2)cc1OC 28.2 µM
CCCn1c(=O)c2[nH]c(-c3ccc(OCC(=O)NCCN)cc3)nc2n(CCC)c1=O 14.1 µM

activity, negative = inhibition, inactive:
CCn1c2ccccc2c2cc(NC(=S)N3CCOCC3)ccc21 7.32% [at 12.7 µM]
O=C(c1ccc(Cl)s1)N(Cc1nnc(-c2ccccc2Cl)o1)C1CC1 9.15% [at 12.7 µM]
O=C(Nc1ccc(F)cc1)c1ccc(S(=O)(=O)NCc2cccnc2)cc1 31.2% [at 102 µM]
CCCCN(C(=O)C1=NN(c2cc(C)ccc2C)C(=O)CC1)c1c(N)n(CCC)c(=O)[nH]c1=O -9.41% [at 12.7 µM]
C/C(CC(=O)NCc1ccc(Cl)cc1)=N\NC(=O)COc1ccc(C)cc1Br 15.9% [at 102 µM]
CCC(=O)Nc1nnc(S(=O)(=O)N(CC(C)C)c2ccccc2)s1 25.7% [at 102 µM]
COc1ccc2cc(C3=CC(=O)C[C@H](c4ccc5c(c4)OCO5)C3)ccc2c1 7.57% [at 0.501 µM]
Cc1cccc(NC(=O)CN2CCN(C(=O)C3CCN(C(=O)/C=C/c4ccccc4)CC3)CC2)c1C 14.7% [at 2.33 µM]
COc1ccccc1NC(=O)C1=C(C)Nc2ncnn2C1c1ccc(C)o1 (stereo unspecified) -42.2% [at 12.7 µM]
CN(Cc1nc2ccccc2s1)C(=O)c1ccc(F)cc1 -9.17% [at 102 µM]
CCOC(=O)C(=O)C1C(=O)Nc2ccccc21 (stereo unspecified) -47.2% [at 2.33 µM]
Cc1cc(F)ccc1S(=O)(=O)Nc1ccc(C(=O)N(C)Cc2ccco2)cc1 23.8% [at 2.33 µM]
CCCn1c(=O)c2[nH]c(-c3ccc(OCC(=O)NCCN)cc3)nc2n(CCC)c1=O 32.3% [at 12.7 µM]
O=C(NC1CCCCC1)C1c2ccccc2C(=O)N1Cc1ccco1 (stereo unspecified) -38.1% [at 102 µM]
